Assay outcomes deposited in PubChem by National Center for Advancing Translational Sciences (NCATS).
BAZ2B inh – inhibitors of human BAZ2B bromodomain. Potency, µM (doses to about 114 µM), without a hit: at the top dose activity change, negative = inhibition, usual class: inhibitors. 360,000 compounds, 4.4% hits. AlphaScreen BAZ2B-H3K14Ac peptide displacement. Q9UIF8; further: potency means the concentration at half of the fitted maximal effect; on the % scale 0 is the no-effect control and ±100 the full control effect; nearly all actives have a fitted effect of over 60% in size
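BAZ2B (50 nM) with biotin-H3(5-23)K14Ac peptide (50 nM) in PBS pH 7.4, 0.01% Tween-20, preformed 30 min, then compound 30 min at room temperature; top concentration 110uM. AlphaScreen streptavidin donor/nickel chelate acceptor beads (10 ug/mL final), 20 min dark, signal read.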
G9a inh – blocks human histone lysine methyltransferase G9a; 350,000 compounds, 8.8% hits; Q96KQ7; Potency, µM (highest dose often 102 µM), for inactives: top-dose activity, negative = inhibition, most hits filed as inhibitors; G9a H3K9 monomethylation, AlphaScreen, 2 h; further: potency means the concentration at half of the fitted maximal effect; on the % scale 0 is the no-effect control and ±100 the full control effect; nearly all actives have a fitted effect of over 75% in size
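Chemiluminescent proximity detection of H3K9 monomethylation, read after 10 min bead incubation in the dark. Reaction: 20 nM G9a, 500 nM biotin-H3K9 peptide, 20 uM SAM cofactor, 2 h, room temperature, following 15 min enzyme-compound preincubation.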
CtBP-E1A blk – blocks the CtBP interaction with E1A. AlphaScreen GST-E1A/His-CtBP binding, 1536-well; hits give low values. activity change, % (no concentration beside the values). 340,000 compounds, 0.49% hits. AID 651724; in the data active means activity change below about -65%; inconclusive means mostly about -30% to -63%; further: on the % scale 0 is the no-effect control and ±100 the full control effect
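GST-E1A and His-tagged CtBP (125 nM each as 5X stock) were preincubated with pin-transferred compound for 2 h at 37 °C in the dark, then glutathione donor and nickel acceptor beads were added for 1 h before AlphaScreen reading.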
Six1-Eya2 blk – inhibitors of human Six1/Eya2 interaction; Q15475+O00167; AlphaScreen GST-Six1/His-Eya2 binding, biochemical; hits give low values; activity change, % (test concentration not listed); AID 651725; 360,000 compounds, 0.56% hits; in the data active means activity change below about -65%; inconclusive means mostly about -30% to -63%; further: on the % scale 0 is the no-effect control and ±100 the full control effect
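AlphaScreen luminescence read after one hour at 37 °C in darkness. Pin-transferred compounds met GST-Six1 and His-Eya2 protein (5X stock 250 nM/500 nM) plus glutathione donor and Ni-chelate acceptor beads (5X, 50 ug/mL).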
HP1b binding inh – inhibitors of HP1-beta chromodomain binding to methylated histone tails; P83916; AlphaScreen HP1-beta / biotin-H3K9me3 peptide binding; Potency, µM (titrated, usually from 114 µM), for the others: at the highest dose activity change, negative = inhibition, most hits filed as inhibitors; 390,000 compounds, 0.56% hits; AID 540317; further: potency means the concentration at half of the fitted maximal effect; nearly all actives have a fitted effect of over 70% in size
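AlphaScreen: HP1-beta (50 nM) preformed 30 min with biotin-H3(1-18)K9me3 peptide (50 nM) in PBS pH 7.4, 0.01% Tween-20. Compound added for 30 min at RT, then streptavidin donor/nickel chelate acceptor beads (10 ug/mL) for 30 min.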
JMJD2A Tudor inh – JMJD2A Tudor domain (human) inhibition; O75164; AlphaScreen JMJD2A-Tudor / H3K4me3 peptide binding; Potency, µM (series often up to 114 µM), for inactives: at the highest dose activity change, negative = inhibition, actives largely listed as inhibitors; 390,000 compounds, 4.4% hits; AID 504339; further: potency means the concentration at half of the fitted maximal effect; on the % scale 0 is the no-effect control and ±100 the full control effect; nearly all actives have a fitted effect of over 50% in size
* marks the source's active call; other numbers are inactive results; u = inconclusive; x = no result given; [ ] = dose if it differs, or a comment. A selection: hits, their analogues and other compounds. The true share with any hit is near 10%. Unless noted, the call rests on the fitted dose curve; in most records, active means well fitted inhibition curve with a large enough effect; inconclusive means small, poorly fitted or top-dose-only effect; inactive means no such curve, though single readings can be large or run the other way.

SMILES | BAZ2B inh | G9a inh | CtBP-E1A blk | Six1-Eya2 blk | HP1b binding inh | JMJD2A Tudor inh
CC(=O)N1CSCC1C(=O)NNS(=O)(=O)c1ccccc1 (stereo not drawn) | 5% | 15% | 1 | -2 | 4% | 25µM*
CC(=O)c1c(Cl)nc2cccc3c2c1-c1ccccc1C3=O | -27% | 28µM* | -15 | -11 | 4% | -34%
O=S(=O)(NCCc1ccccc1)c1ccccc1Br | x | x | x | x | 30% | 6%
CCOC(=O)c1nonc1NC(C)=O | 7% | 16%[59 µM] | 2 | 7 | 47% | -9%[57.1 µM]
Cc1cc(NC(=O)CCN2CCC(C(N)=O)CC2)ccc1Br | -5% | 11%[59 µM] | -7 | 0 | 12% | -12%
O=C(c1cnc(N2CCOCC2)c2ccccc12)N1CCN(c2ccccc2F)CC1 | -1% | 0%[59 µM] | x | x | 17%[57 µM] | -10%
CC(=O)N1CCc2cc(Br)cc(S(=O)(=O)NCc3ccccn3)c21 | -31% | u | -1 | 0 | -8% | 79µM*
CC(C)Oc1ccc(CNC(=O)C2CCN(C(=O)N3CC(C)Oc4ccccc43)CC2)cc1 (stereo not drawn) | -7% | u | x | x | 26% | -5%
COC(=O)N1CCC[C@@]2(CCN(C(=O)Nc3cccc(C#N)c3)C2)C1 | x | 22%[12.7 µM] | x | x | x | x
N#C/C(=C\N1CCOCC1)c1ccccc1 | 1% | 38%[12.7 µM] | 7 | 7 | 14% | -10%
CCOC(=O)c1c(NC(=O)c2cccnc2Cl)sc(C(=O)N(C)C)c1C | 0% | 25µM* | -1 | 5 | -11% | -13%
CC(NC(=O)c1ccc(Br)cc1)c1ccccc1 (stereo not drawn) | 6% | 3% | 14 | 4 | 12% | -18%
COc1ccc(OC)c(NC(=O)CCc2nc(-c3ccc(C)cc3)no2)c1 | -33% | -29%[59 µM] | x | x | 1% | -28%
Cc1ccc2nc(-c3ccccn3)c(NC3CCCC3)n2c1 | -9% | -43% | -73* | u | u | 45µM*
CC(C)c1ccc(NC(=O)CN(C)S(=O)(=O)c2ccc3c(c2)n(C)c(=O)c(=O)n3C)cc1 | 2% | 6%[59 µM] | x | x | 36% | 0%
CCC(CC)c1nnc(NC(=O)C2CC(=O)N(C3CCCC3)C2)s1 (stereo not drawn) | 3% | 11µM* | -3 | 0 | -13% | -4%
C(=N\Nc1nc2ccccc2[nH]1)/c1cccc2nccnc12 | -35% | -5% | -28 | -24 | 21% | u
CCCCc1c(C)nc2ccc(Br)cc2c1SCCC#N | 19% | 28µM* | x | x | x | x
COc1cccc(CN2CCN(C(=O)CC(C)C)CC2)c1 | 56µM* | 18µM* | 6 | 5 | -57% | 5.6µM*
N#Cc1nc(COc2ccc(Cl)cc2)oc1NCc1ccc2c(c1)OCO2 | u | 28µM* | -14 | -23 | u | -14%
COc1ccc(CCCc2n[nH]c(=S)o2)cc1C | -23% | 8.9µM* | 8 | -1 | 51% | -10%
Cc1ccc2c(c1)C(c1ccc(F)cc1)N(C(=O)C(C)C)CC(=O)N2 (stereo not drawn) | 2% | 14%[59 µM] | x | x | 37% | -26%
O=C(O)c1cc(=O)c2cccc(O)c2[nH]1 | x | -33%[2.33 µM] | x | x | 49% | 28µM*
CC1=NN(c2ccc(Cl)cc2)C(=O)C1C(c1ccccc1O)c1c(C)[nH]n(-c2ccc(Cl)cc2)c1=O (stereo not drawn) | 35µM* | 4µM* | 16 | -19 | u | 56µM*
O=C(c1nn2c(C(F)(F)F)cc(-c3ccco3)nc2c1Br)N1CCCc2ccccc21 | 2% | 18µM* | -21 | -27 | 1% | -13%[57.1 µM]
CC(=O)Nc1ccc(S(=O)(=O)Nc2ccc3c(c2)CCC3)cc1 | -18% | 45µM* | 1 | 11 | -4% | -22%
Cc1ccc(N2CC(C(=O)Nc3nnc(SCC(N)=O)s3)CC2=O)cc1 (stereo not drawn) | -8% | 40µM* | 5 | -1 | 38% | -15%
COc1ccc(C(=O)Nc2nc(-c3nnn(-c4cc(OC)ccc4OC)c3C)ns2)cc1 | 1% | -1%[59 µM] | x | x | 28% | -16%
N/C(=N\O)c1cn(Cc2ccccc2Cl)c2ccccc12 | -31% | -7% | 10 | -1 | -2% | -20%
CS(=O)(=O)c1ccc2nc(NC(=O)CCNC(=O)c3ccc([N+](=O)[O-])cc3)sc2c1 | 7% | 40µM* | -24 | 11 | 29% | -1%
